Screening data as filed in PubChem.
Shown are actives, neighbours in structure and some others; about 7.3% of the full set was active somewhere.
HCV inhibitor: inhibitors of hepatitis C virus infection; Huh7.5.1 HCVcc-Cre infection, luciferase reporter, 44 h; Potency, µM (series often up to 41.8 µM), hits mostly inhibitors; 340,000 tested, 3.4% active; active = well fitted inhibition curve with a large enough effect; inconclusive = small, poorly fitted or top-dose-only effect, or another doubt; inactive = no such curve, though single readings can be large or run the other way
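A cell-based infection assay in which seeded cells (1,000 per well) receive test compound after 4 h, are inoculated with HCVcc-Cre at approximately 0.5 moi, and are incubated 44 h before luminescence detection.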
Vaccinia Venus: vaccinia inhibition (Venus reporter) | Vaccinia virus Venus reporter expression, fluorescence | Potency, µM (titrated, usually from 36.5 µM), most hits filed as inhibitors | 330,000 tested, 0.46% active | AID 720580; calls by dose curve; tested in A549 cells; note: nearly all actives have a fitted effect of over 30% in size
FMDV inh: foot and mouth disease virus antiviral activity; 410,000 tested, 1.2% active; FMDV antiviral cell-based qHTS; AID 1159524; Potency, µM (highest dose often 57.9 µM), actives largely listed as inhibitors; calls by dose curve; tested in HEK293T cells; note: read-out not given here; nearly all actives have a fitted effect of over 45% in size
HCMV antiviral: inhibitors of human cytomegalovirus; activity change, negative = inhibition, % at 57.5 µM; HFF cells, HCMV-luciferase reporter, 72 h; active compounds read low; 410,000 tested, 4.5% active; in the data active = activity change below about -60%; inconclusive = no clear call, values can overlap the other calls; inactive = above about -39%
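Luciferase read-out from HCMV-luciferase-infected HFFs (MOI 1 PFU/cell) 72 h post infection at 37C; compounds added after 16 h cell attachment; activity normalized between buffer-only basal and Salinomycin (10uM) inhibitor controls.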
VACV mCherry inh: vaccinia inhibition (mCherry reporter). Vaccinia virus mCherry reporter infection, fluorescence. Potency, µM (top dose mostly 36.5 µM), hits mostly inhibitors. 310,000 tested, 0.63% active. AID 720579; calls by dose curve; tested in A549 cells; note: nearly all actives have a fitted effect of over 35% in size
Numbers stand for hits; i = inactive; ? = inconclusive; nt = not tested or not shown; [ ] = another dose, or the depositor's remark.

SMILES	HCV inhibitor	Vaccinia Venus	FMDV inh	HCMV antiviral	VACV mCherry inh
Cc1nc2c(O)c3c(c(O)c2nc1C)C1C=CC3CC1	7.9µM	i	7.1µM	i	i
Cc1ccc(N2C(=O)[C@@H]3CSC(c4ccc(Cl)cc4)N3C2=O)cc1 (stereo partly specified)	nt	i	i	i	i
Cc1oc2ncnc(N3CCOCC3)c2c1C(=O)NCc1ccccc1	nt	i	i	i	i
OC[C@@H]1CN(CCc2ccccc2)C[C@H](n2cnc3c(NCc4ccc(F)cc4)ncnc32)O1	nt	i	i	-66	i
CCOC(=O)N1CCc2c(sc3c2c(=O)n(CCc2ccccc2)c(=O)n3Cc2cc(C)ccc2C)C1	nt	i	i	i	i
C=N[C@@H](C(=O)N[C@@H]1C(=O)N2[C@@H]1SC(C)(C)[C@@H]2C(=O)O)c1ccccc1	nt	i	i	nt	i
O=C(c1cnccn1)N1CCC2(CCN(Cc3ccncc3)CC2)CC1	nt	nt	i	nt	nt
CCOC(=O)C1=CC[C@@H](c2ccc([N+](=O)[O-])cc2)N(S(=O)(=O)c2ccc(C)cc2)[C@H]1c1ccccc1	nt	i	i	i	i
COc1cccc(N2CCN(c3c4c(nc5ncnn35)CCC4)CC2)c1	?	nt	14µM	-86	nt
O=[N+]([O-])/C(C(=C(Cl)Cl)N1CCN(Cc2ccccc2)CC1)=C1\NCCN1Cc1ccc(Cl)nc1	i	?	i	i	10µM
COc1ccc2oc(=O)c(C(=O)N3CCN(c4ccccc4)CC3)cc2c1	i	i	nt	i	i
Cc1cccn2c(=O)c3cc(C(=O)NC4CCCC4)c(=N)n(CCc4ccccc4)c3nc12	i	i	i	i	i
Cc1oc2ccc(O)c(CN3CCCCCC3)c2c1C(=O)Nc1cccc(Cl)c1C	nt	i	?	-100	?
O=C(COc1ccccc1C(=O)c1cnn(-c2ccccc2)c1)Nc1ccc2ccccc2c1	13µM	i	i	i	i
COc1ccc(S(=O)(=O)N2c3ccccc3OCC2C)cc1 (stereo unspecified)	?	i	i	-66	?
CC(=O)O[C@H]1[C@H]2O[C@]23[C@@H]2CC[C@]4(O)C[C@@H](O)CC[C@]4(C)C2CC[C@]3(C)[C@H]1c1ccc(=O)oc1 (stereo partly specified)	3.2µM	0.032µM	?	nt	32µM
Cn1c2c(c(=O)[nH]c1=O)C(c1cccc(O)c1)C1=C(N2)c2ccccc2C1=O (stereo unspecified)	?	i	?	-100	?
CC[C@H](C)[C@@H]1NC(=O)CNC(=O)c2csc(n2)[C@H](C(C)(C)O)OC(=O)C(C)(C)[C@H](CCCC(C)(Cl)Cl)OC(=O)c2csc1n2	nt	6.3µM	i	-79	5.6µM
CC(=O)N1CCN(Cc2ccc(Cl)nc2)CC1	i	i	i	-78	i
CCn1c(=O)cc(OCC(=O)N2CCN(c3cccc(C)c3C)CC2)c2ccccc21	nt	i	20µM	i	i
Cc1cccc(NC(=O)c2cnn(-c3ccccc3)c2-n2cccc2)c1C	nt	i	?	i	i
CNc1nc(N)c([N+](=O)[O-])c(Nc2cccc(F)c2)n1	22µM	i[7.34 µM]	i	i	i[7.34 µM]
O=C(c1ccc(S(=O)(=O)Cc2cc(F)ccc2F)c([N+](=O)[O-])c1)N1CCCC1	i	i	i	-75	i
Cc1oc2ccc(O)c(CN3CCCCCC3)c2c1C(=O)Nc1cccc(C(F)(F)F)c1	nt	?	i	-86	i
CCc1nnc(N/N=C/c2ccc(N3CCC(C)CC3)c([N+](=O)[O-])c2)n1N	?	?	i	i	10µM
SMILES	HCV inhibitor	Vaccinia Venus	FMDV inh	HCMV antiviral	VACV mCherry inh
Nn1cnnc1N/N=C/c1ccc(Cl)c([N+](=O)[O-])c1	i	?	i	i	?
OC[C@@H]1CN(Cc2ccc(-c3ccccc3)cc2)C[C@H](n2cnc3c(NCc4ccco4)ncnc32)O1	nt	i	32µM	-90	i
CN1OC(C)(CC(=O)NCc2ccccc2F)N=C1c1ccccc1Cl (stereo unspecified)	nt	nt	nt	i	nt
C[C@]12CC[C@H]3C(CCC4(O)CC(O)CC[C@]34C=O)C1=CC[C@H]2c1ccc(=O)oc1 (stereo partly specified)	i	nt	i	-99	nt
O=C(NCCc1ccncc1)[C@@H]1[C@@H](CO)[C@@H]2Cn3c(cccc3=O)[C@H]1N2Cc1ccccc1F	nt	nt	nt	i	nt
O=C(NCc1ccncc1)c1csc(N2CCN(Cc3cccc(C(F)(F)F)c3)C2=O)n1	nt	nt	nt	i	nt
CC(NC(=O)CSc1ncn[nH]1)c1ccc(Cl)cc1Cl (stereo unspecified)	i	i	i	-61	i
CSc1cccc(NC(=O)C2CCN(S(=O)(=O)c3ccc(F)cc3)CC2)c1	11µM	?	nt	i	i
COc1cc(/C=C/C(=O)c2cccc([N+](=O)[O-])c2)cc(OC)c1OC	11µM	i	28µM	i	i
